This is an account of results in PubChem BioAssay (EPA / NIEHS).

One may read the AC50 as the midpoint of the concentration-response curve, whichever way the signal moves.

Molecules are shown by their SMILES. Records with an inconclusive call do not appear. Activity calls are given as the source filed them. Rule for the calls, unless noted: active = hit-call score of the fitted dose curve at least 0.9, where 1 is the maximum; inactive = score below 0.9.

A short description of assay [1]: CCTE_Mundy_HCI_Cortical_Synap_Neur_Matur_SynapseCount: CCTE's Synaptogenesis and Neurite Maturation Assay in rat cortical cells for Synapse Count, Mundy Lab (AID 2284218). The method, boiled down:
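Rat primary cortical cells in 96-well plates received AraC at DIV 5 and were dosed with chemicals at DIV 7 with media change, through DIV 12 (288.33 h). Synapses per neuron counted by high-content imaging of MAP2/synaptophysin/Hoechst staining, versus DMSO baseline.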

Assay [2] can be described thus: CCTE_Mundy_HCI_Cortical_Synap_Neur_Matur_NeuriteCount: CCTE's Synaptogenesis and Neurite Maturation Assay in rat cortical cells for Neurite Count, Mundy Lab (AID 2284222). The procedure, abridged:
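Rat cortical neurons, 96-well; AraC DIV 5; chemical + media change DIV 7; end DIV 12. Fix PFA/Hoechst, anti-MAP2 + anti-synaptophysin IF. HCI neurite count vs DMSO baseline.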

Assay [3] is described as follows: CCTE_Mundy_HCI_Cortical_Synap_Neur_Matur_CellBodySpotCount: CCTE's Synaptogenesis and Neurite Maturation Assay in rat cortical cells for Cell Body Spot Count, Mundy Lab (AID 2284223). The procedure, abridged:
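Primary rat cortical cultures, AraC added at DIV 5; dosed DIV 7 through DIV 12 […]. Fixed, stained for MAP2 and synaptophysin with Hoechst; cell body-associated synaptophysin puncta per neuron counted by high-content imaging, loss vs DMSO.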

A short description of assay [4]: CCTE_Mundy_HCI_hN2_NOG_NeuriteCount: CCTE's Neurite Outgrowth Assay in human hN2 cells for Neurite Count, Mundy Lab (AID 2284219; active = hit-call score of the fitted dose curve at least 0.9, where 1 is the maximum). The method, boiled down: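 In this morphology assay, hNP1-derived neurons received test chemical 2 h post-plating and were fixed two days later in warm paraformaldehyde/sucrose containing Hoechst 33342. Neurites, labelled by rabbit anti-βIII-tubulin (1:800) and Alexa Fluor-488 (1:500), were counted automatically.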

Assay [5] in a line: CCTE_Mundy_HCI_hN2_NOG_NeuriteLength: CCTE's Neurite Outgrowth Assay in human hN2 cells for Neurite Length, Mundy Lab (AID 2284220; active = hit-call score of the fitted dose curve at least 0.9, where 1 is the maximum). The procedure, abridged:
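Using βIII-tubulin immunofluorescence and Hoechst nuclear counterstain, this component quantifies neurite length in hNP1-derived neurons.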

Assay [6] is described as follows: CCTE_Mundy_HCI_hN2_NOG_NeuronCount: CCTE's Neurite Outgrowth Assay in human hN2 cells for Neuron Count, Mundy Lab (AID 2284221; active = hit-call score of the fitted dose curve at least 0.9, where 1 is the maximum). The procedure, abridged: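 Read-out is the number of betaIII-tubulin-positive neurons imaged by automated high-content analysis, with DMSO as negative control.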
The nature of assay [7]: TAMU_PeakParms_SingleDonor1434_Chronotropy: Texas A&M University (TAMU) 1.5-hr Human Induced Pluripotent Stem Cell (iPSC)-derived Cardiomyocytes Calcium (Ca+2) Flux Assay for Cardiotoxicity: Chronotropy (changes in peak frequency) (AID 2284217). As to conditions: actives raise or lower the signal. The method, boiled down: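 Beat rate, as mean Ca2+-flux peak frequency, was read from donor 1434 iPSC cardiomyocytes 90 min after exposure to 0.2–100 uM test chemical (0.5% DMSO). Wells that stopped beating were excluded; EC05 from bidirectional DMSO-referenced fitting.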

Take `COP(=O)(OC)O/C(C)=C/C(=O)N(C)C`: the compound was called inactive in assay [1], in assay [2] and in assay [3].

Regarding `O=C(Nc1ccccc1-c1ccc(Cl)cc1)c1cccnc1Cl`, the compound was classed as inactive in assay [1], in assay [2] and in assay [3].

As to `Cc1c(COC(=O)[C@@H]2[C@H](/C=C(\Cl)C(F)(F)F)C2(C)C)cccc1-c1ccccc1`, the results for the AC50 in assay [1], in assay [2] and in assay [3] were 3.14 µM (active), 5.03 µM (active) and 3.12 µM (active), respectively.

In the case of `CS(=O)(=O)c1ccc(C(=O)C2C(=O)CCCC2=O)c([N+](=O)[O-])c1`, the call in assay [1], in assay [2] and in assay [3] was inactive.

For the compound `CCOP(=O)(OCC)Oc1nc(Cl)c(Cl)cc1Cl`, the compound was classed as inactive in assay [1], in assay [2] and in assay [3]. Besides, the AC50 in assay [4] was 50 µM (active); in assay [5] it was 38.4 µM (active); in assay [6] it was 50 µM (active).

With `COP(=S)(OC)SCn1nnc2ccccc2c1=O`, the compound was called inactive in assay [1], in assay [2] and in assay [3].

For the compound `CNC(=O)Oc1cccc2ccccc12`, the result in assay [7], in assay [1], in assay [2] and in assay [3] was inactive.

Take `CN/C(=N\[N+](=O)[O-])NCc1cnc(Cl)s1`: the call in assay [1], in assay [2] and in assay [3] was inactive.
